molecular target: CRTAM; assay: pooled miR-30 sensor sort-seq; sequence = guide strand; conditions: shRNA
Note: reference of the scale not given here.

Point of comparison: TAGCTGCTCACACTGACCCTGA, sensor-assay potency score (higher = more potent) -0.659. Against it:
- TTTGCTTCTGAGTACAACTTTG — lower, -0.892
- TTGAATGTTGTACATTTTCCTT — lower, -1.1
- TTTTCTTTCTTGCCAGTCCTAA — higher, -0.265
- TTGATCTGTAACTTTCTAGTGT — higher, 0.218
- TTGACCTTGATCTGTAACTTTC — lower, -1.09
- TTTGTGCTTACAGAGTCGCTGT — higher, -0.405
- TTTGTGATGTAGTTCATGCAAC — higher, -0.216
- TTTTGCTTTCTGATAACTGAAG — lower, -1.15
- TTAAACTACAAGCTTTATGTGC — higher, -0.391
- TAGTATTACATTTCTTCCCATC — lower, -0.999

molecular target: CRX; assay: as above; conditions: shRNA

Point of comparison: TAGGTCATGGCATAGGGGGCGG, sensor-assay potency score (higher = more potent) -1.09. Against it:
- TGAACCAAACCTGAACCCTGGA — higher, -0.615
- AATTCCAAGCTATCCACGGGGC — higher, -0.328
- TGTAAGCTGAACACCGAGCTGT — higher, 0.575
- AATAGGAGCTCGGAGACCCATA — lower, -1.54
- TTGTAGGTGAATTTCCAGGTGC — higher, -0.434
- ACTCTGATCCTTGTAGTCCAGA — lower, -1.36
- TTGAACCAAACCTGAACCCTGG — higher, -0.194
- TAGCTCTGGCCTGATAGGGAGG — higher, -0.851
- TAGGTGAATTTCCAGGTGCCCG — lower, -1.41
- TTGATCTTCAGAGCCACCTCCT — higher, -0.746
- TTTGGTTTGACTTCTTCTTGGA — higher, 0.763
- TTTGACTTCTTCTTGGAGCAAG — higher, -0.501
- TGAGAGAATCACTAGGACCTGT — higher, -0.0623
- TGATCCTTGTAGTCCAGAGGGT — higher, -0.793
- TTCTGAAGCCTGGAGCTCGTGG — higher, -0.966
- TAGACGTCTGGGTACTGGGTCT — higher, -0.0426
- TTGTAGTCCAGAGGGTCCATGG — lower, -1.32
- TTGGTTTGACTTCTTCTTGGAG — higher, -0.00294
- TGTAGGAATCTGAGATGCCCAG — higher, -0.841
- TTCAGAGCCACCTCCTCACGGG — higher, -0.313
- TTTCTCAGGAATGCCATCCCGG — higher, -0.63

molecular target: CRYGS; assay: as above; conditions: shRNA

Point of comparison: TTACAGGAGTGGATCTCTCGCA, sensor-assay potency score (higher = more potent) 0.0996. Against it:
- TGAACAGCTCTGCAGGAGCTGA — lower, -1.21
- TTGAAAATTTTTGTCTTCATAG — lower, -1.17
- TCGCAATCACAGTCATAGCGAC — lower, -1.06
- TTTTTGTCTTCATAGAAAGTAA — lower, -0.778
- TTTGTCTTCATAGAAAGTAATC — lower, -1.62
- AAAGATCTGAATCTTATACTGG — lower, 0.0834
